Compounds with a hit are over-represented: about 2.2% of the library has one in this group of screens.
TROY NFkB inh – inhibitors of TROY-dependent NF-kB signaling; Q293 LMP1-TROYcd NF-kB luciferase reporter, 4 h; inhibition, % at 10 µM; 360,000 tested, 0.98% active; AID 1347056;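 active = compounds whose plate-normalised and pattern-corrected inhibition of the luciferase reporter signal at the single screening dose is 50% or more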
LGR2 inh – blocks bursicon-induced cAMP signaling via Drosophila LGR2; HEK293 LGR2, CRE-luciferase, bursicon-stimulated, 4 h; inhibition, % at 9.99 µM; 380,000 tested, 0.35% active; AID 720647;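 active = drop in luminescence signal, shown as inhibition above about 50% in the replicate tests, limit read from the data, passing the limit was not always enough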;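 note: agonist challenge used bursicon conditioned medium at about half maximal strength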
HSP90 refold inh – inhibitors of HSP90 luciferase refolding in rabbit reticulocyte lysate; 290,000 tested, 0.91% active; luciferase refolding luminescence, 3 h; inhibition, % at 5.6 µM;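 active = inhibition above the screen-wide mean plus 3 SD, computed separately per campaign, cut at about 16% in these data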;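 note: inhibitors lower the luminescence because luciferase stays unfolded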
TWEAK Fn14 block – blocks TWEAK-Fn14 interaction in a reporter cell assay; TWEAK-stimulated Fn14 reporter cells, luciferase luminescence, 8 h; inhibition, % at 10 µM; 360,000 tested, 2% active; in the data active = inhibition above about 50%
Hits are given with their value; – = inactive; · = no result shown.

SMILES	TROY NFkB inh	LGR2 inh	HSP90 refold inh	TWEAK Fn14 block
COc1ccccc1-c1ccc2c(c1)[C@@H]1[C@@H](CCN1S(=O)(=O)c1cccc(C)c1)[C@H](CO)N2	·	–	·	·
O=[N+]([O-])c1ccc(S(=O)(=O)c2cccc(C(F)(F)F)c2)nc1	62.0	·	·	–
CCCCN(C)C(=S)Nc1ccc2nc(N3CCN(CC)CC3)cc(C)c2c1	61.7	–	–	–
CCC(C)NC(=O)c1ccc2c(Cl)c3c(nc2c1)CCC3 (stereo not drawn)	–	–	–	–
CO[C@@H]1CN(C)C(=O)c2ccc(NS(C)(=O)=O)cc2OC[C@H](C)N(CC2CCOCC2)C[C@@H]1C	·	–	·	·
C[C@@H]1CN([C@@H](C)CO)C(=O)c2cc(NC(=O)CCCCCC(=O)Nc3ccccc3N)ccc2O[C@H]1CN(C)C(=O)Nc1cccc2ccccc12	·	–	·	·
COc1ccc(S(=O)(=O)N(C)C[C@@H]2Oc3c(NC(=O)Nc4c(C)noc4C)cccc3C(=O)N([C@H](C)CO)C[C@@H]2C)cc1	·	–	·	·
Cc1noc(C)c1S(=O)(=O)Nc1ccc2c(c1)C(=O)N([C@H](C)CO)C[C@H](C)[C@H](CN(C)CC1CC1)OCCCC[C@H](C)O2	·	–	·	·
O=C(OCc1ccc(Br)cc1)c1ccncc1	–	–	–	–
O=C(C[C@@H]1CC[C@@H]2[C@H](COC[C@H](O)CN2C(=O)Nc2ccc(Cl)cc2)O1)N1CCCCC1	·	–	·	·
COc1ccccc1C(=O)NC(=S)Nc1ccc(Cc2ccncc2)cc1	62	–	–	–
O=C(N[C@H]1CC[C@H](CCNC(=O)C2CCCCC2)O[C@H]1CO)c1ccccn1	·	–	·	·
O=C(Nc1ccc(F)cc1)N[C@H]1C=C[C@H](CC(=O)N2CCOCC2)O[C@@H]1CO	·	–	·	·
Cc1sc(NC(=O)c2cccc([N+](=O)[O-])c2)c(C(N)=O)c1-c1ccc(C(C)(C)C)cc1	69.1	·	–	64.0
COCC(=O)N(C)C[C@H]1Oc2cc(-c3cccnc3)ccc2S(=O)(=O)N([C@H](C)CO)C[C@H]1C	·	–	·	·
CC(C)(C)OC(=O)NCc1ccc(CNC(=O)c2nc[nH]c2C(=O)NCc2ccc(CNC(=O)OC(C)(C)C)cc2)cc1	–	–	·	–
CCN1[C@@H]2c3ccc(/C=C/c4ccccc4)c(=O)n3C[C@@H]2[C@@H](CO)[C@@H]1C(=O)N(C)C	·	–	·	·
N#Cc1c(NC(=O)Cn2c(=O)oc3ccccc32)oc(-c2ccccc2)c1-c1ccccc1	68	–	–	–
c1cncc(-c2nc(-c3ccc4c(c3)OCCO4)cs2)c1	–	–	–	51.6
CC(=O)N1[C@@H](CO)[C@@H](c2ccccc2)[C@@H]1CN(CC1CCC1)C(=O)CN(C)C	·	–	·	·
C#CCOCCOCCOCCNc1nc(N2CCN(C(=O)CCCCCCCCCCNC(=O)Cn3cc(CCCCCN)nn3)CC2)nc(N2CCN(C(=O)CCCCCCCCCCNC(=O)Cn3cc(C[C@@H](C)O)nn3)CC2)n1	–	–	·	–
CCN(CCNC(=O)c1cccc(N2CCCC2=O)c1)c1ccccc1	70	·	–	52
CCC1(O)C(=O)OCc2c1cc1n(c2=O)Cc2cc3cc(O)ccc3nc2-1 (stereo not drawn)	76	95	·	70
CC(=O)C(=Cc1ccc(Cl)cc1)C(=O)c1ccccc1	–	–	·	95
O=C(c1[nH]ncc1-c1cccc(Br)c1)C1CO1 (stereo not drawn)	–	–	–	54
SMILES	TROY NFkB inh	LGR2 inh	HSP90 refold inh	TWEAK Fn14 block
CC1CC(C)CN(c2ncnc3c2cnn3Cc2ccc(Cl)cc2)C1 (stereo not drawn)	–	·	–	–
C[C@H]1CN([C@@H](C)CO)C(=O)c2cc(NC(=O)NC3CCCCC3)ccc2O[C@H]1CN(C)Cc1ccncc1	·	–	·	·
COc1cc(/C=C/c2nc3ccccc3s2)cc(OC)c1O	–	–	–	–
COc1ccc(/C(N)=N/OC(=O)c2cccs2)cc1	–	70	–	–
COc1ccc(-n2c(-c3ccc(Br)cc3)c[n+]3c2CCc2ccccc2-3)cc1	–	–	–	–
C[C@@H]1CCCCO[C@@H](CN(C)S(=O)(=O)c2ccc(F)cc2)[C@H](C)CN([C@@H](C)CO)C(=O)c2cc(NS(=O)(=O)c3ccccc3)ccc2O1	·	–	·	·
COc1ccc(NC(=O)Nc2ccc3c(c2)CC(=O)N([C@@H](C)CO)C[C@@H](C)[C@@H](CN(C)S(C)(=O)=O)O3)cc1	·	–	·	·
COc1ccc(C(=O)Nc2ccc3oc(Cc4ccc(Cl)cc4)nc3c2)cc1OC	–	–	–	52.0
COc1ccccc1C#Cc1ccc([C@H]2[C@H](CO)N3CCCCN(S(C)(=O)=O)C[C@@H]23)cc1	·	–	·	·
COc1ccc(C(=O)/C(C#N)=N/Nc2ccc([N+](=O)[O-])cc2)cc1	62.8	–	–	59.0
Cc1cccc(C)c1NC(=O)CSC(=O)c1sc2ccccc2c1Cl	59	–	–	–

Screens from PubChem.
